Screening results as filed in PubChem BioAssay.
In the library only some 2.3% were active in any assay of this set; here they are far more common.
GLS inhibitor: blocks human kidney-isoform glutaminase activity | 0.21% of 410,000 active | Potency, µM (series often up to 45.5 µM), without a hit: at the highest dose activity change, negative = inhibition, most hits filed as inhibitors | O94925 | GLS enzymatic activity, qHTS titration; note: % is set by controls: 0 for no effect and ±100 for the full control effect
Target sequence (O94925 whole entry, looked up, canonical isoform): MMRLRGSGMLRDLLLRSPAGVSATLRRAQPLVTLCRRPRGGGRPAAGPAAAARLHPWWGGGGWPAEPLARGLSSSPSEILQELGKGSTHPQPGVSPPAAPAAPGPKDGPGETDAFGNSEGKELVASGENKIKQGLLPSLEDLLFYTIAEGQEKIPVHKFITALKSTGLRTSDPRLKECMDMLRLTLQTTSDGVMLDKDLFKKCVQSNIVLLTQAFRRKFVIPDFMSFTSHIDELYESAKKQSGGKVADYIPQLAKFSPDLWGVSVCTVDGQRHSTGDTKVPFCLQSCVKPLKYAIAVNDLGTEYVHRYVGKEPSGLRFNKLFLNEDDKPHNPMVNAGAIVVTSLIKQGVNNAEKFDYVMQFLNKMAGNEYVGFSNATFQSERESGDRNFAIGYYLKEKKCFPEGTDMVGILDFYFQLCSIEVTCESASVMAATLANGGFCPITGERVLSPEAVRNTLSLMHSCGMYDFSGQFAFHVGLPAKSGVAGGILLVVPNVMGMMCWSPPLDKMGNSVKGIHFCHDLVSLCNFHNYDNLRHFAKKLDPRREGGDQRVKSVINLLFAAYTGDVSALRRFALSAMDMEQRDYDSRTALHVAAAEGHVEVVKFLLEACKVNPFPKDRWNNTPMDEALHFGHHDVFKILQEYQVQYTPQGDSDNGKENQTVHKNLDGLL
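Assay buffer: 45 mM KH2PO4 pH 8.2, 0.02% Tween-20. hKGA acts on L-glutamine (1 mM solution added); product glutamate is reported by an oxidase/peroxidase Amplex Red coupling, with fluorescence taken at baseline and 30 min.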
PTHR1 agonist: activates the human parathyroid hormone receptor PTHR1; Q03431; Potency, µM (top dose mostly 115 µM), for inactives: at the top dose activation, most hits filed as activators; 0.075% of 410,000 active; HEK293 GP2 PTHR1 cells, GloSensor cAMP luminescence, 1 h; note: nearly all actives have a fitted effect of over 55% in size
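HEK-293-derived GP2 cells expressing PTHR1 and a GloSensor cAMP reporter, 3,000/well, plated overnight, given luciferin plus IBMX (each 0.5 mM as added) for 1 h at 37 °C, then compound for 1 h at 37 °C. Luminescence was read after 15 min at room temperature.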
GLP1R inv ag: GLP-1 receptor (human) inverse agonism; AID 624417; Potency, µM (top dose mostly 38.3 µM), for the others: at the highest dose activity change, negative = inhibition, usual class: inhibitors; HEK293 GLP-1R CRE-luciferase, luminescence, 24 h; GLP-1R form is constitutively active; P43220; 1.6% of 410,000 active; note: % is set by controls: 0 for no effect and ±100 for the full control effect; nearly all actives have a fitted effect of over 55% in size
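HEK293 cells stably co-expressing a cAMP-responsive luciferase reporter and constitutively active GLP-1R were seeded, incubated 12 h, then exposed to compounds for 24 h at 37 C. Luminescence was read 12 min after detection reagent; inverse agonists lower signal.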
12-LOX inh: ALOX12 (human) lipoxygenase inhibition; P18054; purified 12hLO, xylenol orange hydroperoxide absorbance; Potency, µM (series often up to 108 µM), inactives show top-dose activity change, negative = inhibition, actives largely listed as inhibitors; 1.1% of 580,000 active; AID 1671190; note: % is set by controls: 0 for no effect and ±100 for the full control effect
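Purified human 12hLO at 150 nM in 25 mM Hepes, 0.01% Triton X-100, pH 7.0, preincubated 15 min at room temperature with compound. Reaction started with 40 uM arachidonic acid, 30 min at room temperature. Hydroperoxide measured by Fe-xylenol orange, 573/405 nm absorbance ratio.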
Glioma ERSR ind: inducers of ER stress response in human glioma cells. U87-MG GRP78 promoter luciferase reporter, 16 h. Potency, µM, without a hit: at the top dose activation, actives largely listed as activators. 0.02% of 420,000 active. AID 602332; note: series mostly up to about 76 µM; % of control where 0% means no effect; nearly all actives have a fitted effect of over 35% in size
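ERSR induction read as luciferase luminescence (Bright-Glo, 10 min at room temperature) in stably transfected human U87-MG glioma cells exposed to compounds for 16 h, using GRP78 as sensor.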
GLP1R ag: activates the human GLP-1 receptor; P43220; 0.007% of 380,000 active; Potency, µM (top dose mostly 45.6 µM), inactives show at the highest dose activation, usual class: activators; AID 624172; HEK293 GLP-1R CRE-luciferase, luminescence, 4-6 h; cells express a hypersensitive GLP-1R form; note: % of control where 0% means no effect
* marks the source's active call; other numbers are inactive results; i = inactive; ? = inconclusive; · = not tested or not shown; [ ] = dose if it differs, or a comment. Calls come from the whole dose curve; as a rule, active = well fitted curve in the direction sought with a large enough effect; inconclusive = small, poorly fitted or top-dose-only effect, or another doubt; inactive = no such curve, though single readings can be large; an effect the other way counts as inactive or inconclusive. Potency is the fitted concentration of half-maximal effect.

SMILES	GLS inhibitor	PTHR1 agonist	GLP1R inv ag	12-LOX inh	Glioma ERSR ind	GLP1R ag
O=C(N/N=C/c1c(F)cccc1Cl)C1CC1	-1.2%	-10.5%	11.0%	120.4%	-0.7%	5.6%
COc1ccc(O)c(/C=N/n2c(-c3ccco3)csc2=Nc2cccnc2)c1	17.7%	i	?	-9.7%	0.9%	9.7%
N#Cc1ccc(CCC(=O)NCc2cccnc2)cc1	·	·	·	0.0%	·	·
Cc1cc(-c2ccc(C)c(S(=O)(=O)N(Cc3cccs3)C(C)C)c2)on1	-7.3%	-20.6%	12.6µM*	-23.8%	-3.2%	·
CCN1/C(=C/c2ccc3cc(C)cc(C)c3[n+]2CC)Sc2cc(C)ccc21	-0.6%	-87.5%	-32.9%	39.8µM*	-14.5%	-5.4%
CCNC(=S)Nc1ccc2c(c1)c(=O)n(C)n2Cc1cccc(C(F)(F)F)c1	2.4%	-14.5%	15.3%	?	-1.2%	1.9%
COC(=O)c1c(C)[nH]c(-c2csc(NC3CC3)n2)c1C	·	·	·	31.6µM*	·	·
CCOc1ccc(CN2CCC(n3nccc3NC(=O)CCCc3ccccc3)CC2)cc1	-1.4%	-4.8%	?	-8.8%	-2.7%	-6.4%
Nc1ccc(O)c(C(=O)O)c1	15.8µM*	·	·	-29.8%[22.9 µM]	-4.8%	-0.2%
Cc1ccc(S(=O)(=O)Nc2c(O)ccc3ccccc23)cc1	38.2%	i	-16.1%	·	4.9%	2.2%
Cc1ccc(NC(=S)N/N=C/c2c(C)[nH]c3ccccc23)cc1	20.1%	-24.1%	?	31.6µM*	1.8%	15.0%
CN1C2CCC1CC(OC(c1ccccc1)c1ccccc1)C2 (stereo unspecified)	-4.5%	3.4%	?	4.0%	-1.1%	2.0%
c1csc(-c2nc(CSc3nnc(C4CC4)n3C3CC3)co2)c1	·	·	·	0.0%	·	·
CCOc1ccc(NC(=O)c2cnn(-c3ccc(C)c(Cl)c3)c2C2CCNCC2)cc1	3.5%	-12.3%	8.91µM*	6.7%	-2.1%	-2.4%
O=C(COC(=O)C1CC2CCCC(C1)C2=O)Nc1ccc(C(F)(F)F)cc1[N+](=O)[O-] (stereo unspecified)	·	·	·	-0.7%	·	·
CN1CCC(CNC(=O)Nc2csc3ccccc23)CC1	-5.3%	i	8.4%	39.8µM*	1.5%	8.4%
OC(c1ccccc1)C(NCCNCc1ccccc1)c1ccccc1 (stereo unspecified)	0.7%	i	7.94µM*	-23.0%	-5.2%	11.0%
CN(C)CC#CCOC(c1ccccc1)c1ccccc1	12.4%	-20.7%	?	-8.3%	-5.4%	-2.8%
COc1ccccc1/C=C/C(=O)c1cc(F)ccc1OC(=O)c1ccccc1	·	·	·	-14.4%	·	·
Cc1cccc2cc(CN(CCCO)C(=O)Nc3ccc(Cl)cc3)c(=O)[nH]c12	3.0%	-14.5%[57.5 µM]	?	2.4%	-2.7%	-3.4%
COC(=O)c1ccc2nc(-c3ccc(C#N)cc3)c(Cc3ccsc3)n2c1	13.5%	-27.6%	18.0%	?	·	3.7%
COC(=O)c1ccccc1NC(=O)c1ccc(COc2cccc3ccccc23)o1	0.0%	i	7.1%	44.7µM*	-6.5%	2.0%
Cc1ccc2[nH]c3c(c2c1)CN(C(=O)CN1CCN(Cc2ccc4c(c2)OCO4)CC1)CC3	13.8%	i	3.55µM*	?	-7.7%	-2.7%
Clc1ccc(CN2CCC(Cc3ccccc3)CC2)cc1	0.9%	-35.1%	?	?	-5.9%	-2.8%
COCCN(CCOC)C(=O)c1cc2sc3ccccc3c2s1	-0.4%	-4.7%[57.5 µM]	8.4%	-14.8%	2.2%	?
SMILES	GLS inhibitor	PTHR1 agonist	GLP1R inv ag	12-LOX inh	Glioma ERSR ind	GLP1R ag
Cc1ccc(S(=O)(=O)NCC(NCc2ccc(F)cc2)c2ccccc2)cc1 (stereo unspecified)	6.0%	-15.6%	11.2µM*	-11.3%	-1.3%	-3.1%
Cc1ccc(-c2cnc(CCC(=O)NCc3ccc(OCC(F)(F)F)cc3)o2)cc1	·	·	·	2.7%	·	·
CCOC(=O)c1c(NC(=S)NNS(=O)(=O)c2ccc(Br)cc2)sc2c1CCCCC2	-2.4%	-33.1%	12.1%	31.6µM*	-2.5%	2.1%
CCC(=O)Nc1ccc(-c2csc(NCCOC)n2)cc1	·	·	·	14.1µM*	·	·
FC(F)(F)c1ccccc1/C=N/NC(=S)NCc1ccccc1	·	·	·	39.8µM*	·	·
O=C(CC1C=CCC1)NCCc1ccccn1 (stereo unspecified)	·	·	·	30.5%	·	·
Cc1c(C(=O)N(Cc2ccccc2Cl)C2CCS(=O)(=O)C2)oc2ccccc12 (stereo unspecified)	-6.4%	-13.5%	10µM*	10.6%	0.3%	13.7%
CCc1cc(=O)oc2cc(OCC(=O)N3CCCc4cc(OC)ccc43)ccc12	·	·	·	-1.9%	·	·
O=C(NNC(=S)NC(=O)c1ccc(Br)cc1)c1cccc([N+](=O)[O-])c1	29.3%	-1.3%	-9.5%	39.8µM*	-4.8%	-3.5%
Cc1ccc(S(=O)(=O)NCC(Nc2cccc(Cl)c2)c2ccccc2)cc1 (stereo unspecified)	8.0%	-31.5%	11.2µM*	?	-6.3%	-5.9%
Cc1cc(C)c(S(=O)(=O)c2ccccc2)c(OC(=O)c2c(F)cccc2F)n1	?	-36.9%	-7.1%	-12.3%	-4.3%	-0.1%
N#C/C(=C\c1ccc(OCc2ccc(Cl)c(Cl)c2)cc1)C(=O)c1ccccc1	·	·	·	-62.0%	·	·
COc1ccc(C(=O)NC(=S)NCc2ccco2)cc1Br	-5.0%	-42.4%	1.4%	22.4µM*	3.1%	2.1%
COc1ccc(CNC(=O)[C@]2(C)CCC[C@@]3(C)C4CC[C@@]5(C)C[C@]4(CCC32)CC5=O)cc1 (stereo partly specified)	-8.4%	-46.6%	10µM*	1.2%	-1.7%	-1.6%
Cc1ccn2c(-c3n[nH]c(=S)n3C)c(C)nc2c1	11.9%	-14.5%	31.7%	44.7µM*	-2.4%	-5.2%
Cc1ccc(N(CCCC(=O)Nc2ccccc2Br)S(C)(=O)=O)cc1	·	·	·	11.5%	·	·
COc1ccc2c(c1)CCc1c(C(=O)N3CC4(C)CC3CC(C)(C)C4)noc1-2 (stereo unspecified)	-1.3%	i	12.6µM*	9.5%	-3.5%	2.0%
Cc1cccc(N(Cc2cc(=O)[nH]c3ccccc23)C(=O)CCl)c1	0.5%	-41.4%	2.51µM*	?	-1.8%	-9.6%
FC(F)(F)c1cccc(NC(=S)NC(c2ccccc2)c2ccccc2)c1	-1.6%	-25.7%	2.82µM*	35.5µM*	-6.4%	5.5%
